According to PubChem BioAssay (EPA / NIEHS):
Values joined by “and” are separate entries in the source; they are usually repeats but may differ in a detail not shown here. Equal values may be shown once. Inconclusive results are not listed. Some compounds were tested as several samples or in several runs, with calls that do not always agree. Active and inactive are the calls of the source. Rule for the calls, unless noted: active = hit-call score of the fitted dose curve at least 0.9, where 1 is the maximum; inconclusive = response in the unintended direction; inactive = score below 0.9.

Assays:
[1] = target: Estrogen receptor (Homo sapiens) (UniProt P03372); test: OT_ERa_GFPERaERE_0480: Odyssey Thera (OT) 8-hour HeLa Transcription Induction Assay for Estrogen Receptor (AID 2283381; active = hit-call score of the fitted dose curve at least 0.9, where 1 is the maximum; inactive = score below 0.9)
Sequence of Estrogen receptor (Homo sapiens) (P03372 whole entry, looked up): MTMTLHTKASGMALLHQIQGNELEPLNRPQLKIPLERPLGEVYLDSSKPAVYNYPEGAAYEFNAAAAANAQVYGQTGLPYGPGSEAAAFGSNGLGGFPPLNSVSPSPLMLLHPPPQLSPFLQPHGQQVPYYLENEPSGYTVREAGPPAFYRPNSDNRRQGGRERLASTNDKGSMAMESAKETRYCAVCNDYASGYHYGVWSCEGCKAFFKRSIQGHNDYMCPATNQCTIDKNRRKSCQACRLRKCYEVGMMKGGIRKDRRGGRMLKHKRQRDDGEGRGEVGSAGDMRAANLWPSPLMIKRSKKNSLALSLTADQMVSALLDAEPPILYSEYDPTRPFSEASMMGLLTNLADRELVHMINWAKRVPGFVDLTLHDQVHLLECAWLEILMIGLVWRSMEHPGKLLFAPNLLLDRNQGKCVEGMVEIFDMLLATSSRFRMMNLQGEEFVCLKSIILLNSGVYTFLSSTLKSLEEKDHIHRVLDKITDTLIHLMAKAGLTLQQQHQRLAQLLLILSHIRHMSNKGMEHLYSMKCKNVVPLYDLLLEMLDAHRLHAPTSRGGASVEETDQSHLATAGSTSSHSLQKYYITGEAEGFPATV
Method in brief: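 Fluorescent reporter signal, imaged by microscopy and scored with image-analysis algorithms, was taken 8 h after chemical dosing of HeLa cells; activity was fitted upward relative to DMSO.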

[2] = target: Estrogen receptor (Homo sapiens) (UniProt P03372); test: OT_ERa_GFPERaERE_0120: Odyssey Thera (OT) 2-hour HeLa Transcription Induction Assay for Estrogen Receptor (AID 2283382)
Method in brief: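 HeLa, 384-well, 2 h chemical exposure; GFP reporter induction (ERE), fluorescence microscopy; high content image analysis; positive fitting direction vs DMSO.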

[3] = target: Peroxisome proliferator-activated receptor gamma (Homo sapiens) (UniProt P37231); test: OT_PPARg_PPARgSRC1_0480: Odyssey Thera (OT) 8-hour Protein-Complementation Assay for Peroxisome Proliferator-activated Receptor Gamma / SRC-1 Co-activator (AID 2283387)
Sequence of Peroxisome proliferator-activated receptor gamma (Homo sapiens) (P37231 whole entry, looked up, the tested form may be a part): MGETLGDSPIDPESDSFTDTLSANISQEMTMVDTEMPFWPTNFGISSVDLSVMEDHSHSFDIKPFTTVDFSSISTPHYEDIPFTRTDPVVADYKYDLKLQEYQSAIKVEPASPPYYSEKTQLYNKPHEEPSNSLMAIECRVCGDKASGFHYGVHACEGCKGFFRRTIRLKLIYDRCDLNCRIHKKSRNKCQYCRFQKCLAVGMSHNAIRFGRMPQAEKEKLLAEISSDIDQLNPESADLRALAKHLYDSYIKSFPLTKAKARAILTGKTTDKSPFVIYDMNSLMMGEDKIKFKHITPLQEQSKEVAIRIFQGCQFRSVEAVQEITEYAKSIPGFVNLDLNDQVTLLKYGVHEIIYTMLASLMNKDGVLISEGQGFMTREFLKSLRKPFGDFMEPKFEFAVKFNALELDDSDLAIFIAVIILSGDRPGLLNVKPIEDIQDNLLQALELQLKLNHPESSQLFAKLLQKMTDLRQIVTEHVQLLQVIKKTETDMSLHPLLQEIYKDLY
Method in brief: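 Split-YFP (IFP1/IFP2) PPARg/SRC-1 reporter, HEK293T, 37 °C, 5% CO2; 8 h compound; formaldehyde fix + Draq5; high-content imaging, N/C ratio, ≥350 cells/image, positive direction vs DMSO.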

[4] = target: Peroxisome proliferator-activated receptor gamma (Homo sapiens) (UniProt P37231); test: OT_PPARg_PPARgSRC1_1440: Odyssey Thera (OT) 24-hour Protein-Complementation Assay for Peroxisome Proliferator-activated Receptor Gamma/ SRC-1 Co-activator (AID 2283388)
Method in brief: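 HEK293T cells transiently transfected with PPARg and SRC-1 fused via (Gly4Ser)2 linker to split Venus YFP fragments (IFP1/IFP2) were dosed 24 h; fixed, Draq5-stained, imaged at 488/635 nm; nuclear/cytoplasmic fluorescence ratio scored versus DMSO baseline, gain-of-signal.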

[5] = CEETOX_H295R_11DCORT: CeeTox H295R High-throughput Steroidogenesis Assay for 11-Deoxycortisol (11DCORT) (AID 2283432; active = hit-call score of the fitted dose curve at least 0.9, where 1 is the maximum; inactive = score below 0.9); conditions: actives raise or lower the signal
Method in brief: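 Steroidogenesis in human H295R cells: 48 h chemical exposure after forskolin priming, 11-deoxycortisol measured by LC-MS/MS.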

[6] = CEETOX_H295R_OHPREG: CeeTox H295R High-throughput Steroidogenesis Assay for OH-Pregnenolone (OHPREG) (AID 2283434; active = hit-call score of the fitted dose curve at least 0.9, where 1 is the maximum; inactive = score below 0.9); conditions: actives raise or lower the signal
Method in brief: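 Hormone levels in spent medium were measured by tandem mass spectrometry following liquid-liquid extraction. Cells (H295R) had been forskolin-stimulated (10 uM, 48 h) before a 48 h chemical exposure at 0.1% DMSO, with activity fitted in both directions against DMSO.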

[7] = CEETOX_H295R_OHPROG: CeeTox H295R High-throughput Steroidogenesis Assay for OH-Progesterone (OHPROG) (AID 2283435; active = hit-call score of the fitted dose curve at least 0.9, where 1 is the maximum; inactive = score below 0.9;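 for AC50: human adrenal H295R cells primed 48 h with 10 µM forskolin; 17alpha-hydroxyprogesterone secreted into medium measured by HPLC-MS/MS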); conditions: actives raise or lower the signal
Method in brief: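 H295R, 10 uM forskolin prestim 48 h; cmpd in 0.1% DMSO 48 h; medium MTBE-extracted, HPLC-MS/MS for OH-progesterone; 7-pt std curve; bidirectional fit vs DMSO; MTT viability, chemicals diluted until viability >/=70%.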

[8] = CEETOX_H295R_CORTIC: CeeTox H295R High-throughput Steroidogenesis Assay for Corticosterone (CORTIC) (AID 2283437; active = hit-call score of the fitted dose curve at least 0.9, where 1 is the maximum; inactive = score below 0.9;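 note: corticosterone secreted into medium quantified by mass spectrometry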); conditions: actives raise or lower the signal
Method in brief: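 Corticosterone secreted into medium is measured by reverse-phase HPLC with tandem MS following liquid-liquid extraction. Cells are forskolin-stimulated (10 uM, 48 h) before 48 h test exposure; activity fitted in both directions against DMSO.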

[9] = CEETOX_H295R_CORTISOL: CeeTox H295R High-throughput Steroidogenesis Assay for Cortisol (AID 2283438; active = hit-call score of the fitted dose curve at least 0.9, where 1 is the maximum; inactive = score below 0.9;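 note: cortisol secreted into medium quantified by LC-MS/MS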); conditions: actives raise or lower the signal
Method in brief: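 Forskolin 10 uM 48 h prestim → test cmpd in DMSO (0.1% final) 48 h → medium MTBE-extracted → LC-MS/MS cortisol vs 7-pt std curve. Gain/loss of signal fitted vs DMSO. MTT viability in same wells.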

[10] = target: Retinoic acid receptor RXR-alpha (Homo sapiens) (UniProt P19793); test: OT_NURR1_NURR1RXRa_0480: Odyssey Thera (OT) 8-hour HEK293T Protein Complementation Assay for Nurr1/retinoid X receptor (RXR) (AID 2283385)
Sequence of Retinoic acid receptor RXR-alpha (Homo sapiens) (P19793 whole entry, looked up, the tested form may be a part): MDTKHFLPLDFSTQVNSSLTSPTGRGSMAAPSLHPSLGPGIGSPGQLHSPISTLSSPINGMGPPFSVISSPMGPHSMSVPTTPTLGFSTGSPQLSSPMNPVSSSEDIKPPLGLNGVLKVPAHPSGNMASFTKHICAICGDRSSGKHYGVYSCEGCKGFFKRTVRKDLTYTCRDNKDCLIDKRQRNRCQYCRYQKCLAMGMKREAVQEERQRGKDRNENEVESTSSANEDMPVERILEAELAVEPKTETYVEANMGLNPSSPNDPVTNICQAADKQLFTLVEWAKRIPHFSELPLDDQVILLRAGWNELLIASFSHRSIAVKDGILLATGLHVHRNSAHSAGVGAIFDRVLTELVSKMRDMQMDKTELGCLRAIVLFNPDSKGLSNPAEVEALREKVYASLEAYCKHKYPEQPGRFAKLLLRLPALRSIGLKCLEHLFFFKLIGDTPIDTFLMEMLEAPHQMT
Method in brief: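 8 h compound exposure, HEK293T; Nurr1/RXRα fragment complementation; fluorescence intensity; positive fitting direction vs DMSO baseline.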

[11] = target: Retinoic acid receptor RXR-alpha (Homo sapiens) (UniProt P19793); test: OT_NURR1_NURR1RXRa_1440: Odyssey Thera (OT) 24-hour HEK293T Protein Complementation Assay for Nurr1/retinoid X receptor (RXR) (AID 2283386)
Method in brief: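 Interaction of Nurr1 with RXRα brings fused reporter fragments together in human HEK293T cells, restoring a functional reporter. Fluorescence intensity is measured 24 h after chemical treatment, and values are analysed in the positive direction against DMSO.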

[12] = target: Bile acid receptor (Homo sapiens) (UniProt Q96RI1); test: OT_FXR_FXRSRC1_0480: Odyssey Thera (OT) 8-hour HEK293T Protein-Complementation Assay for Farnesoid X receptor/SRC-1 Co-activator (AID 2283383)
Sequence of Bile acid receptor (Homo sapiens) (Q96RI1 whole entry, looked up, the tested form may be a part): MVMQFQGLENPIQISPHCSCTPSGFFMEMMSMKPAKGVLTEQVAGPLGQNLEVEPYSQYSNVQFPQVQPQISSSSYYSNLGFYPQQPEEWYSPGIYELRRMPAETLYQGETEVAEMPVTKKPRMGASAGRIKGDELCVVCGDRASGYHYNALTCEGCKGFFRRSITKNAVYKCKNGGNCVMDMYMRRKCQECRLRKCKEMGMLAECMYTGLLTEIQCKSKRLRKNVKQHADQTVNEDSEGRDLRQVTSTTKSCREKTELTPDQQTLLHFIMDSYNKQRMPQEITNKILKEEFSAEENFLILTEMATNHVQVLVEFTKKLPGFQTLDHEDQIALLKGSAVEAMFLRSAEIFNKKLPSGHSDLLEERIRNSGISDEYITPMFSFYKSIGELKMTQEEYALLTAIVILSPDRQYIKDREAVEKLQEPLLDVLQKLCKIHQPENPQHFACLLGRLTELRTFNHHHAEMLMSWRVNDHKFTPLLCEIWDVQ
Method in brief: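 Human kidney HEK293T cells carried FXR/SRC-1 fragment-complementation constructs. Compounds were added and incubated 8 h. Reporter reassembly upon receptor–co-activator interaction was then quantified by fluorescence, with curves fitted in the positive direction relative to DMSO.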

[13] = target: Bile acid receptor (Homo sapiens) (UniProt Q96RI1); test: OT_FXR_FXRSRC1_1440: Odyssey Thera (OT) 24-hour HEK293T Protein-Complementation Assay for Farnesoid X receptor/SRC-1 Co-activator (AID 2283384)
Method in brief: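 Compounds are applied to human kidney HEK293T cells expressing bait and prey fused to reporter protein fragments; after 24 h, reconstituted reporter fluorescence is measured. Activity is fitted as signal gain over DMSO.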

[14] = target: Agonist Androgen Response Element (ARE), AR (gene 367) (UniProt P10275); test: OT_AR_ARELUC_AG_1440: Odyssey Thera (OT) 24-hour CHO-K1 Luciferase Assay for Agonist Androgen Response Element (ARE) (AID 2283379)
Sequence of Agonist Androgen Response Element (ARE), AR (gene 367) (P10275 whole entry, looked up): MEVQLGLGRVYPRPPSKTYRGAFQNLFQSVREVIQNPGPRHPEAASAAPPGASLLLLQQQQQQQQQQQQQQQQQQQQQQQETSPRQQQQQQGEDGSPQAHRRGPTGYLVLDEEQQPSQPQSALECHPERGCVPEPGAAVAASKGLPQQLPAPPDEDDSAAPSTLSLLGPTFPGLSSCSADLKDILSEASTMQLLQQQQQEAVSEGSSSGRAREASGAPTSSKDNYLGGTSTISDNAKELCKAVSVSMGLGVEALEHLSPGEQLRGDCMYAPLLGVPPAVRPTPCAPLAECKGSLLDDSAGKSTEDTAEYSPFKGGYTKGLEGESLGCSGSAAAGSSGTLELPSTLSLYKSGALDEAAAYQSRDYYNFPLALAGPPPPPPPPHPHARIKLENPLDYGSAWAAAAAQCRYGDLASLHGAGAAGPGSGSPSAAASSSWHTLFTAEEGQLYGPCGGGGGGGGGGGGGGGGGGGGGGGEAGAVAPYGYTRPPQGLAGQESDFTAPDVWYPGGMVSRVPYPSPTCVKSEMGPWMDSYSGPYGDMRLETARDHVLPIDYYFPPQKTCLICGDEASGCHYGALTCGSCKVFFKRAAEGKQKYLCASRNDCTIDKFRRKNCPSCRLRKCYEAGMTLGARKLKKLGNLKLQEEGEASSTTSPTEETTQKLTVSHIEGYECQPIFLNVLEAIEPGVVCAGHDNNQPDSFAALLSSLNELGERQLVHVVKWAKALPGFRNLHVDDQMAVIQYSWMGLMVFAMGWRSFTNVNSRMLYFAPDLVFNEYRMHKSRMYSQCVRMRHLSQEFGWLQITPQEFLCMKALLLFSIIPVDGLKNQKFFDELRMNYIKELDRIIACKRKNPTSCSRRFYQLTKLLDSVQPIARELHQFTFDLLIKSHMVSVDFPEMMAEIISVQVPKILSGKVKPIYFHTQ
Method in brief: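 Agonist mode, 24 h exposure in CHO-K1 ARE-luciferase cells; values reflect luminescence induction over vehicle.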

[15] = CEETOX_H295R_ANDR: CeeTox H295R High-throughput Steroidogenesis Assay for Androstenedione (ANDR) (AID 2283436; active = hit-call score of the fitted dose curve at least 0.9, where 1 is the maximum; inactive = score below 0.9;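 note: human H295R adrenal cells exposed for 48 h with androstenedione measured in medium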); conditions: actives raise or lower the signal
Method in brief: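 Read-out is androstenedione secreted into medium, measured by tandem mass spectrometry after liquid-liquid extraction. Cells were H295R, dosed for 48 h per modified OECD 456; activity fitted in both directions relative to DMSO.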

Measured: AC50

CC(C)(C)C(O)/C(=C\c1ccc(Cl)cc1Cl)n1cncn1 (centres undefined)
active: [1] 86.7 µM | [2] 93.6 µM
inactive: [3] | [4] | [5] | [6] | [7] | [8] | [9]

CC(C)(C)C(O)C(Oc1ccc(Cl)cc1)n1cncn1 (centres undefined)
active: [7] 18.3 µM and 3.14 µM and 3.31 µM
inactive: [10] | [11] | [3] | [4] | [6] | [7]

CCc1ccc(C(=O)NN(C(=O)c2cc(C)cc(C)c2)C(C)(C)C)cc1
active: [13] 10.6 µM
not listed: [14] | [15]
inactive: all other assays above

Clc1ccccc1-c1nnc(-c2ccccc2Cl)nn1
inactive: [1] | [2] | [10] | [11] | [3] | [4] | [6] | [7]

O=C(O)COc1ccc(Cl)cc1Cl
inactive: [10] | [11] | [5] | [6] | [7] | [8] | [9]

CNC(=O)CSP(=S)(OC)OC
inactive: [1] | [2] | [10] | [11] | [3] | [4] | [6] | [7]

O=C(O)C(F)(F)C(F)(F)C(F)(F)C(F)(F)C(F)(F)C(F)(F)C(F)(F)F
inactive: [10] | [11]

CC1(c2ccc(Oc3ccccc3)cc2)OC(=O)N(Nc2ccccc2)C1=O (centres undefined)
inactive: [1] | [2] | [3] | [4]
active: [12] 1.94 µM | [13] 1.68 µM

OCCOc1ccccc1
inactive: [1] | [2] | [12] | [13] | [10] | [11] | [3] | [4]

C#CCN1C(=O)COc2cc(F)c(N3C(=O)C4=C(CCCC4)C3=O)cc21
not listed: [12] | [13]
inactive: all other assays above

C[C@H]1[C@H](c2ccc(Cl)cc2)SC(=O)N1C(=O)NC1CCCCC1
not listed: [10] | [12] | [13]
inactive: all other assays above

CCC(C)(NC(=O)c1cc(Cl)c(C)c(Cl)c1)C(=O)CCl (centres undefined)
active: [1] 13.6 µM | [2] 45 µM
inactive: [10] | [3] | [4]

O=C(NC(=O)c1c(F)cccc1F)Nc1ccc(OC(F)(F)C(F)OC(F)(F)F)c(Cl)c1 (centres undefined)
not listed: [12] | [13] | [14] | [15]
inactive: all other assays above
